Results filed as inconclusive are left out. Activity calls are given as the source filed them. How the source made its calls, unless noted: active means hit-call score of the fitted dose curve at least 0.9, where 1 is the maximum; inactive means score below 0.9.
Columns and labels:
[1] = CCTE_Shafer_MEA_acute_AB: CCTE's Alamar Blue Assay for Cytotoxicity in the Neural Acute Assay, Shafer Lab (AID 2284069; active means hit-call score of the fitted dose curve at least 0.9, where 1 is the maximum;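 further: active compounds lower the viability signal compared with DMSO wells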)
In short: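 Cytotoxicity endpoint for acute MEA exposures of primary rat cortical neurons on day 13 or 15. Resazurin reduction is read fluorescently at 544/590 nm, with DMSO as the negative-control baseline.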

[2] = CCTE_Shafer_MEA_acute_LDH: CCTE's Lactate Dehydrogenase Assay for Cytotoxicity in the Neural Acute Assay, Shafer Lab (AID 2284086; active means hit-call score of the fitted dose curve at least 0.9, where 1 is the maximum;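 further: active means LDH release rises above DMSO vehicle level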)
In short: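 Released lactate dehydrogenase, read at 490 nm, indicated cytotoxicity after acute 40-min compound treatment of rat cortical neuron networks grown on 48-well MEA plates.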

[3] = CCTE_Shafer_MEA_dev_LDH: CCTE's Lactate Dehydrogenase Assay for Cytotoxicity in the Neural Network Formation Assay, Shafer Lab (AID 2284068; active means hit-call score of the fitted dose curve at least 0.9, where 1 is the maximum;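 further: exposure for twelve days from plating with re-dosing on DIV 5 and 9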)
In short: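 Developing rat cortical networks on MEA plates are exposed to compound for 12 days from plating. LDH activity is measured spectrophotometrically, with DMSO as baseline.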

[4] = CCTE_Shafer_MEA_dev_AB: CCTE's Alamar Blue Assay for Cytotoxicity in the Neural Network Formation Assay, Shafer Lab (AID 2284083; active means hit-call score of the fitted dose curve at least 0.9, where 1 is the maximum;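 further: resazurin reduction fluorescence as viability of cultured neurons; twelve days of exposure from plating with re-dosing on DIV 5 and 9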)
In short: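 Cytotoxicity companion to the developmental MEA: primary rat cortical neurons, 12-day exposure starting day 0, compound refreshed DIV 5 and 9; resazurin fluorescence, fitted against DMSO vehicle.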

[5] = CCTE_Shafer_MEA_dev_mutual_information_norm: CCTE's Neural Network Formation Assay for Mutual Information Normalization, Shafer Lab (AID 2284091);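 on AC50: mutual information between electrodes summarised as area under curve across four recording days; potency is for a decrease in mutual information relative to DMSO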
In short: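 Rat cortical cultures, 48-well MEA, continuous exposure DIV 0–12 with full media/compound change DIV 5 and 9. Readout: inter-electrode mutual information, AxIS adaptive spike detection; AUC across DIV 5/7/9/12 recordings; DMSO baseline, negative fitting direction.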

[6] = CCTE_Shafer_MEA_dev_correlation_coefficient_mean: CCTE's Neural Network Formation Assay for Mean Correlation Coefficient, Shafer Lab (AID 2284093);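 on AC50: well mean pairwise spike train correlation integrated as AUC over recording days 5 to 12; potency fitted for loss of correlation relative to DMSO vehicle wells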
In short: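 Extracellular firing from rat cortical networks on 48-well MEAs, DMSO-referenced, negative fitting direction. Compound present from plating to DIV12; mean pairwise correlation per well integrated over DIV5–12 recordings by trapezoidal AUC.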

[7] = TAMU_PeakParms_SingleDonor1434_Chronotropy: Texas A&M University (TAMU) 1.5-hr Human Induced Pluripotent Stem Cell (iPSC)-derived Cardiomyocytes Calcium (Ca+2) Flux Assay for Cardiotoxicity: Chronotropy (changes in peak frequency) (AID 2284217); details: actives raise or lower the signal
In short: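 Using fluorescent Ca2+ flux, average beats per second are measured in human iPSC-derived cardiomyocytes treated 90 min (0.5% DMSO vehicle, 0.2–100 uM). Non-beating data points are removed; activity is modeled in both directions relative to DMSO controls.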

[8] = UKN2_HCS_IMR90_neural_migration: University of Konstanz (UKN) Leist Lab Neural Crest Cell Migration Assay in human induced IMR90 Pluripotent Stem Cells (UKN2) (AID 2284204); details: actives raise or lower the signal
In short: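 iPSC-derived IMR90 neural crest cells on PLO/laminin/fibronectin were seeded around silicone stoppers; after stopper removal, migration in N2-S medium with EGF and FGF ran 24 h before 24 h chemical exposure. Calcein-AM/Hoechst high-content imaging; bidirectional fit versus DMSO.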

[9] = IUF_NPC1b_proliferation_BrdU_72hr: Leibniz Research Institute for Environmental Medicine (IUF) 72-hour Neural Progenitor Cell Bromodeoxyuridine (BrdU) Proliferation Assay (NPC1b) (AID 2284207)
In short: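 hNPC spheres (primary, GW 16-19 fetal cortex), single sphere/well, EGF+FGF medium; 72 h compound, no renewal; BrdU pulse last 16 h; luminescent ELISA; activity vs DMSO baseline; growth-factor withdrawal as positive control.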

[10] = IUF_NPC1a_proliferation_area_72hr: Leibniz Research Institute for Environmental Medicine (IUF) 72-hour Neural Progenitor Cell Proliferation Area Assay (NPC1a) (AID 2284208)
In short: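 Single 0.25–0.35 mm human fetal neural progenitor spheres in proliferation medium with EGF and FGF, exposed 72 h from plating without renewal at 37C, pH 7.2-7.6. Sphere area growth measured by automated phase-contrast imaging, relative to DMSO.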

[11] = IUF_NPC1_viability_72hr: Viability Assessment at 72 hours in the Leibniz Research Institute for Environmental Medicine (IUF) Neural Progenitor Cell Proliferation Assay (NPC1) (AID 2284209)
In short: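 Each well receives one 0.3 mm progenitor sphere from fetal brain cortex; test chemical is added at plating and left three days. Viability comes from alamar blue fluorescence, multiplexed with LDH and BrdU readouts in the same well.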

[12] = CCTE_Mundy_HCI_Cortical_Synap_Neur_Matur_NeuriteSpotCountPerNeuriteLength: CCTE's Synaptogenesis and Neurite Maturation Assay in rat cortical cells for Neurite Spot Count per Neurite Length, Mundy Lab (AID 2284210)
In short: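 Rat primary cortical cultures, glia arrested with AraC at DIV 5, were dosed with media change at DIV 7 and fixed at DIV 12. Synaptophysin puncta per MAP2-labelled neurite length were quantified by high-content imaging versus DMSO.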

[13] = CCTE_Mundy_HCI_Cortical_Synap_Neur_Matur_BPCount: CCTE's Synaptogenesis and Neurite Maturation Assay in rat cortical cells for Branch Point Count, Mundy Lab (AID 2284211)
In short: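 Branch point number is quantified by automated imaging of fluorescently labelled neurites and synapses in rat primary cortical neurons exposed from DIV 7 to DIV 12. Activity is analysed relative to DMSO negative control.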

[14] = CCTE_Mundy_HCI_Cortical_NOG_NeuriteCount: CCTE's Neurite Outgrowth Assay in rat cortical cells for Neurite Count, Mundy Lab (AID 2284212);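 further: cells fixed about two days after chemical exposure began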
In short: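 Neurite number per cell from high-content imaging of betaIII-tubulin immunostaining, with Hoechst nuclear counterstain.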

[15] = CCTE_Mundy_HCI_Cortical_NOG_NeuriteLength: CCTE's Neurite Outgrowth Assay in rat cortical cells for Neurite Length, Mundy Lab (AID 2284213)
In short: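 Neurite length was read by high-content imaging of βIII-tubulin-labelled neurites in rat primary cortical cultures. Activity was fitted relative to DMSO.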

[16] = CCTE_Mundy_HCI_Cortical_Synap_Neur_Matur_NeuriteSpotCountPerNeuron: CCTE's Synaptogenesis and Neurite Maturation Assay in rat cortical cells for Neurite Spot Count per Neuron Count, Mundy Lab (AID 2284215)
In short: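 Rat primary cortical cultures given AraC at DIV 5, dosed from DIV 7 to DIV 12 with media change. Fixed, stained for MAP2, synaptophysin and Hoechst; neurite-associated synaptophysin puncta per neuron quantified by high-content imaging versus DMSO.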

[17] = UKN4_HCS_LUHMES_neurite_outgrowth: University of Konstanz (UKN) Leist Lab Neurite Outgrowth Assay in human LUHMES cells (UKN4) (AID 2284206); details: actives raise or lower the signal
In short: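 2-day-differentiated LUHMES, 24 h cpd exposure, live calcein-AM + H-33342 stain, HCS fluorescence imaging of neurite area; DMSO = baseline, bidirectional fit.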

Measured: AC50

OC(c1ccc(Cl)cc1)(c1cncnc1)c1ccccc1Cl (stereo unspecified)
inactive: [1]

CC(C)Oc1cc(-n2nc(C(C)(C)C)oc2=O)c(Cl)cc1Cl
inactive: [1] | [2]

COc1ccc(C(c2ccc(OC)cc2)C(Cl)(Cl)Cl)cc1
active: [3] 4.87 µM | [4] 12.2 µM | [5] 1.97 µM | [6] 2.95 µM

Cc1c(F)c(F)c(COC(=O)C2C(/C=C(\Cl)C(F)(F)F)C2(C)C)c(F)c1F (stereo unspecified)
inactive: [1]
active: [3] 18 µM | [4] 17.4 µM | [5] 0.302 µM | [6] 0.61 µM

COC(=O)C(C)Oc1ccc(Oc2ccc(Cl)cc2Cl)cc1 (stereo unspecified)
inactive: [1] | [2]

CCCC1COC(Cn2cncn2)(c2ccc(Cl)cc2Cl)O1 (stereo unspecified)
inactive: [1] | [2]

CCCN(CCC)c1c([N+](=O)[O-])cc(S(N)(=O)=O)cc1[N+](=O)[O-]
inactive: [1] | [2]

Oc1ccccc1-c1ccccc1
active: [7] 45.1 µM

CCCCOC(=O)c1ccccc1C(=O)OCCCC
active: [3] 50 µM | [12] 84.1 µM | [13] 50 µM | [16] 50 µM
not listed: [1] | [2] | [7] | [17]
inactive: all other assays above

CC(Oc1ccc(Cl)cc1Cl)C(=O)O (stereo unspecified)
inactive: [1] | [2]

CON(C)C(=O)Nc1ccc(Cl)c(Cl)c1
inactive: [1]

C=CC1(C)OC(=O)N(c2cc(Cl)cc(Cl)c2)C1=O (stereo unspecified)
active: [6] 50 µM
not listed: [1] | [2] | [7] | [17]
inactive: all other assays above

N#Cc1nn(-c2c(Cl)cc(C(F)(F)F)cc2Cl)c(N)c1S(=O)C(F)(F)F (stereo unspecified)
active: [3] 23.8 µM | [8] 21.3 µM | [17] 16.1 µM | [12] 15 µM | [16] 3.22 µM
not listed: [7]
inactive: all other assays above

CCNc1nc(Cl)nc(NC(C)C)n1
inactive: [1] | [5] | [6]

Fc1ccc(Oc2ccnc3cc(Cl)cc(Cl)c23)cc1
inactive: [1] | [2]

C#CCOS(=O)OC1CCCCC1Oc1ccc(C(C)(C)C)cc1 (stereo unspecified)
inactive: [1] | [2]

Source: PubChem BioAssay (EPA / NIEHS)
